# Measurements as given in the supplement of paper PMC6555819.
# Columns and labels:
# Experiment in all cases: PBM binding z-score (relative to random genomic background probes); higher = stronger binding; sequences stand for … in GC…GCGATTGACAGCGTAGAATGAAGG
# [1] = test system: RARb homodimer (NR concentration 270 nM)
# Method in brief: (§1)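 Regression normalization was applied to scanned fluorescence from custom Agilent 4×180K protein-binding microarrays. Before scanning, arrays were incubated 1 h with ligand-free nuclear receptor dimers, and binding was detected with antibodies against each partner (one per run). Binding z-scores use the random background probes as reference.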
# [2] = test system: RARg:RXRa (NR concentration 270 nM, RXRa partner concentration 90 nM)
# Method in brief: as §1
# [3] = test system: RARg homodimer (NR concentration 270 nM)
# Method in brief: as §1
# [4] = test system: RXRa DBDmut IVT, anti-RXR (DBD mutation: RXRa K156A/R161A, NR concentration 90 nM)
# Method in brief: as §1
# [5] = test system: RXRa homodimer (NR concentration 180 nM)
# Method in brief: as §1
# [6] = test system: THRa:RXRa (NR concentration 90 nM, RXRa partner concentration 90 nM)
# Method in brief: as §1
# [7] = test system: THRa homodimer (NR concentration 90 nM)
# Method in brief: as §1
# [8] = test system: VDR homodimer (NR concentration 270 nM)
# Method in brief: as §1
Sequence,PBM binding z-score [1],PBM binding z-score [2],PBM binding z-score [3],PBM binding z-score [4],PBM binding z-score [5],PBM binding z-score [6],PBM binding z-score [7],PBM binding z-score [8]
TCTTGTAGATCAAGCAGGTTGAGAAAGCCTGAGT,-0.543,-0.355,-0.321,0.479,-0.0549,0.0431,-0.698,-0.0523
TCTTGTAGATCCAAGGTTAAGAAAGCCGAAGCCT,0.743,0.336,0.0629,0.928,1.13,1.27,0.204,0.0451
GGAACGAGGGCATACGAGTTGATAGCATGGCGAT,0.493,1.12,1.65,2.41,1.02,2.92,-0.328,2.37
CCTACTGGGCCAAAAAGGTCGTTGATGCCGATAA,1.92,1.18,0.763,0.0571,1.38,1.26,-0.297,1.13
CGTCCAAGGTCATAGGAGGTTAGTGAAGACAGAT,4.27,5.73,5.72,3.76,5.53,4.76,3.13,2.99
CGAACTAGGTCAAGGACACTGAATCTCCGCACGC,3.08,3.94,4.67,1.55,2.66,3.49,3.04,0.782
CCTACTGGGCCATAAAGGTCATTGATGCCGATAA,4.17,4.52,3.88,0.623,4.73,3.05,0.441,2.92
AGTCAAAGTTCACCTAGGTAACGTAAGATATGCT,4.16,5.65,6.29,4.26,4.86,3.51,0.406,3.86
TAGCCTAGGTCATGCGGACCAGTATAGTGTCGGC,2.76,3.99,4.25,0.668,3.05,2.84,1.12,-0.0352
GCTGGTAGATCAAGGTTAAGAAAGACTAAGCTAA,0.171,0.216,0.368,-0.116,0.692,1.36,-0.209,-0.133
TCTTGTAGATCCACAGGAGGTTAAGAAAGATCGA,0.545,0.509,0.319,0.48,0.994,0.962,0.0268,-0.139
CCTACTGGGCCAAAAAGGTTATTGATGCCGATAA,1.36,0.788,0.644,-0.387,1.03,0.617,-0.462,0.00157
GATACAGGGTCAAGGCCAGGGTACGCGTATTGAT,3.96,5.8,4.85,2.61,5.97,3.95,1.51,2.65
TCTATTAGTTGATTAGAGCAACCGAAACAGCGGA,-0.716,0.0982,0.245,0.765,0.293,-0.353,-0.739,0.18
CGAACCAGGTCAGAACAGGACAGTGAAGGATGAT,2.14,2.84,3.33,0.868,2.06,3.69,0.812,0.276
TCTAGCAGGCCAGAGGGTGACTCAAGAGGTACGG,0.225,0.176,-0.109,-0.237,0.486,-0.0515,-0.795,-0.534
CACACTAGGTCAAGGTCAAAGTCGGTTTGTGCCA,4.95,6.21,6.6,3.28,5.76,4.44,4.03,4.95
CGAACTAGGTCTTCCAGGACAGTGAATACATTGA,0.194,0.154,0.415,0.373,-0.0434,1.71,0.787,0.0101
GCTGCTATGTCAACTGATGGTCAGCTAAAGCTCG,0.659,0.506,0.101,0.137,-0.00112,-0.0819,-1.13,-0.702

Sequence,PBM binding z-score [1],PBM binding z-score [2],PBM binding z-score [3],PBM binding z-score [4],PBM binding z-score [5],PBM binding z-score [6],PBM binding z-score [7],PBM binding z-score [8]
CGAACTAGGTCAGAAAAGGACAGTGAAGGATGAT,2.62,2.78,3.84,0.166,0.978,3.91,0.0421,-0.122
GCATATAGGTAATACAAGGTGTAAGTCCGATTGT,-0.384,-0.0828,0.241,0.314,0.0841,1.3,-0.232,-0.121
TCTAGTTGGTCACGGAGGTCACTCACGACGGGTA,4.12,4.23,4.31,1.24,3.96,3.23,2.26,2.93
GCTGCTAGGTCAGGTTGGGCAGCTAACGGGTACG,2.36,2.43,3.88,0.101,0.717,1.91,0.583,0.178
CTTCCAAGGTCAGCAGGTCAGTGAAAGCGACGTG,5.26,6.14,6.94,2.24,5.48,3.83,2.79,1.68
ACAGACTGGTGAGTGAAGGTAACTCAGCTGGACG,-0.42,-0.303,-0.112,-0.514,-0.182,0.0338,-0.517,-0.299
ATCTCTAGGTAACAACTTCAGTGAAAGAGAGGAC,0.514,0.787,0.752,-0.232,0.536,1.14,0.654,0.576
TCTTGTAGATCAACAGGAGGTTAAGTAAGATCGA,0.766,1.15,0.284,0.388,1.02,1.78,-0.391,-0.26
TCATATAGGTAAAAGGCGAAAGTCGGTGTGGTAA,-0.139,0.0161,-0.195,1.51,0.665,-0.0856,-0.0858,0.0813
ATCTCTAGGTAAAAGTTCAGTTAATCCCGAGGAT,2.52,2.1,2.04,0.885,1.63,1.61,0.805,2.12
AGTCAAAGTTCATCTAGGTAACGGAAGATATGCT,4.04,5.6,6.13,4.58,4.85,3.33,0.388,5.59
TCATCTAGGTAAAAGGTGAAAGTCGGTGTGGTAA,2.04,1.82,0.925,1.24,2.84,1.99,0.446,0.293
TTACCAAGGTGAGCTGAGGTCGTAGATCCAACTC,1.66,1.5,1.13,-0.577,1.72,4.78,1.9,0.82
CAAACTAGGTCACCGGACGGTCAAAGTCCGCATG,4.41,6.71,6.04,1.41,4.05,3.5,1.73,1.1
GCAGACAGGTGAATCGCAGGTAACTCAGGGTGGC,0.0663,0.806,0.164,-0.612,0.449,1.31,-0.285,-0.754
AATACAGGCTCATCGTAGGCCAGAGTACGCACAG,0.104,-0.0529,0.066,-0.472,-0.0365,0.0323,-0.199,0.118
AGTCAAAGTTCAGGACGAGGTAACGTATAGCACG,3.26,4.94,4.94,3.22,3.15,3.88,1.73,2.37
GCGACTGGGGCATCAGCAGGTTGCCATAACTTAA,0.046,-0.0231,-0.244,-0.343,-0.273,-0.00785,-0.582,-0.425
GTACCAAGGTGAATAAGTCGTTGATGAGTAGGCG,0.43,0.827,0.671,-0.0366,0.742,1.21,0.531,0.148

Sequence,PBM binding z-score [1],PBM binding z-score [2],PBM binding z-score [3],PBM binding z-score [4],PBM binding z-score [5],PBM binding z-score [6],PBM binding z-score [7],PBM binding z-score [8]
CAGCCTAGGTCCGGGCCAGTATAGGAGGAACGTT,-0.676,-0.685,-0.755,-1.37,-0.779,-0.819,-1.03,-0.835
CATACAGGGTCAGCTAGGTCAGAGTAGGGACGGC,4.28,5.09,5.08,1.93,4.95,4.07,2.33,2.85
CCGAGTAGGTGATGGGGCATTCAGGCAACGGTGA,0.69,0.024,-0.0731,-0.961,0.074,0.211,-0.0233,-0.306
AGAATGAGGTTATTAAGATAAGGGAATTGCGGTC,0.848,1.41,0.946,1.84,1.8,1.95,0.273,0.849
GTATATAGGTAATACAAGGTGAAAGTCCGATTGT,1.06,0.647,0.697,0.401,0.751,4.18,1.48,0.367
ATCGAACGGTCGTGAGGTGAGTATACAGAAAGGC,0.679,0.948,1.19,-0.665,0.53,1.48,0.666,-0.261
AGTATGAGGTTATTAAGATCAGGGAATTGCGGTC,1.18,1.27,1.09,2.07,1.53,2.27,1.05,1.41
CGGAGTAGGTTATGGGGCATTCAGGCAACGGTGA,1.26,0.544,0.721,-0.446,0.668,0.705,0.801,0.416
TTACCAAGGTGACAGGTCGTTGATGCACGCCTTG,1.52,1.37,1.17,0.0135,1.61,2.19,1.19,0.797
GCTCGGAGGACAAGATCAGAGCTTTGTCCGTAGA,-0.303,-0.459,0.204,-0.708,-0.639,0.191,-0.651,-0.587
ACTAGCAGGCCAAGCGTCACTCAAGATTAGTCCG,-0.0548,-0.358,0.0982,-0.131,-0.281,-0.489,-0.737,-1.26
AGAATGAGGTTACCGAAGATCAGGGAAACGCTTG,0.586,2.27,1.76,1.5,2.87,3.05,0.672,0.193
CCTGCTAGGTCAATGGTCAGCTATAGCAGCTCGC,3.2,3.54,4.59,1.75,2.21,2.26,0.61,0.24
ATCTCTAGGTAACCAAGTGCAGTGAATGCCGAAC,0.232,0.129,0.205,0.0153,0.0437,0.515,0.223,0.337
TCTCGGAGGACTCGAAGGTCAGAGCTTTCCAGAG,2.73,1.7,1.24,0.262,1.41,1.65,-0.0603,-0.0798
ACTATTAGTTCACTTAGGGCAACCGATACGACGC,1.93,2.02,2.25,2.72,1.04,3.1,0.596,2.32
TCGAGTAGGTTAGTCGGGGCTTTCAGCCAACATA,-0.364,-0.483,-0.728,0.169,-0.346,1.11,-0.892,-0.862
CGTCCAAGGTCAGAGAGGTCGGTGAATGCCGAGT,4.09,4.84,5.91,2.7,3.93,3.66,1.38,3.09
CCTTACGGGTCACTGACAGGTTATATCATTTGGA,3.45,5.75,4.58,1.64,5.22,2.96,0.162,1.32
